{
  "source": "PubChem BioAssay AID686979",
  "about": "(National Center for Advancing Translational Sciences (NCATS), 2013)",
  "note": "In all, about 420,000 compounds went through this assay and about 50,000 (12%) were called active. Another 26% or so got no clear call; they are omitted. The sample as a whole holds a higher share of actives than the screen did. Unmarked numbers belong to inactive results. Calls come from the whole dose curve; as a rule, active = well fitted inhibition curve with a large enough effect; inconclusive = small, poorly fitted or top-dose-only effect; inactive = flat fitted curve, though single readings scatter.",
  "data": [
    {"experiment": "qHTS for Inhibitors of human tyrosyl-DNA phosphodiesterase 1 (TDP1): qHTS in cells in presence of CPT; note: nearly all actives have a fitted effect of over 55% in size; note: potency is the fitted concentration of half-maximal effect; for activity change, negative = growth inhibition: % is set by controls: 0 for no effect and ±100 for the full control effect", "details": "chicken DT40 Tdp1-/-;hTDP1 cells + 20 nM CPT, ATP luminescence, 48 h; series mostly up to 46.2 µM; activity change, negative = growth inhibition: at the top concentration", "how_it_was_run": "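Chicken DT40 Tdp1-/- cells complemented with human TDP1, 400 cells/well, exposed to compounds plus 20 nM camptothecin for at least 48 h at 37 C; viability read as ATP content by CellTiter-Glo luminescence.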", "units": {"activity change, negative = growth inhibition": "%"}, "values": [
      {"compound": "Cc1cc(C)c(S(=O)(=O)NCC(c2ccc3c(c2)OCO3)N2CCOCC2)c(C)c1", "note": "(configuration not stated)", "activity change, negative = growth inhibition": -0.185},
      {"compound": "CCOc1ccc(C(CC(=O)O)NC(=O)COc2ccccc2)cc1", "note": "(configuration not stated)", "activity change, negative = growth inhibition": -2.55},
      {"compound": "CC1=C(C(=O)OCc2ccc(C)cc2)C(c2c(Cl)cccc2Cl)CC(=O)N1", "note": "(configuration not stated)", "activity change, negative = growth inhibition": -45.1},
      {"compound": "Cn1c(-c2ccc(C(F)(F)F)cc2)cc2onc(-c3ccccc3)c2c1=O", "activity change, negative = growth inhibition": -14.9},
      {"compound": "CCOC(=O)C1CCCN(CC(=O)Nc2cc(C)c3c(=O)oc4ccccc4c3n2)C1", "note": "(configuration not stated)", "activity change, negative = growth inhibition": 0.0764},
      {"compound": "COCCN1C(=O)C(=O)/C(=C(/O)c2ccc(S(=O)(=O)N3CCCCC3)cc2)C1c1ccc(OC)c(OC)c1", "note": "(configuration not stated)", "activity change, negative = growth inhibition": 5.68},
      {"compound": "COc1cc(NC(=O)c2ccccc2)c(OC)cc1NC(=O)Cc1ccccc1", "activity change, negative = growth inhibition": -29.7},
      {"compound": "C=CC(C1=CC(=O)C=CC1=O)c1ccc(O)cc1", "note": "(configuration not stated)", "Potency": "1.64 µM (active)"},
      {"compound": "Cc1cccc(-n2ncc(C(=O)N3CCN(c4ccc(Cl)cc4)CC3)c2C2CCN(C(=O)OC(C)(C)C)CC2)c1", "Potency": "14.6 µM (active)"},
      {"compound": "CCC(=O)N1CCC(C)(C(=O)Nc2cc(OC)c(OC)c(OC)c2)C1", "note": "(configuration not stated)", "activity change, negative = growth inhibition": -1.97},
      {"compound": "Cc1ccn2c(Nc3ccc4c(c3)OCCO4)c(-c3ccc(C)s3)nc2c1", "activity change, negative = growth inhibition": -13.7},
      {"compound": "C=CCN(CC=C)S(=O)(=O)c1ccc(C(=O)Nc2sc3c(c2C(N)=O)CCCCC3)cc1", "Potency": "13 µM (active)"},
      {"compound": "NC(=O)c1ccc(-c2csnn2)cc1", "activity change, negative = growth inhibition": -2.39},
      {"compound": "O=C(NCCOc1ccccc1)c1ccccc1F", "activity change, negative = growth inhibition": -3.48},
      {"compound": "Cc1ccc2c(c1)N(CC(=O)N1CCC(C)CC1)C(=O)c1cccnc1O2", "activity change, negative = growth inhibition": 1.35},
      {"compound": "COc1ccc(C(CNC(=O)COc2ccccc2OC)N2CCCCC2)cc1", "note": "(configuration not stated)", "activity change, negative = growth inhibition": -14.9},
      {"compound": "CCCCCCNC(=O)CSc1nccn1Cc1ccccc1", "activity change, negative = growth inhibition": -26.6},
      {"compound": "COc1cc2c(cc1OC)C(C(=O)Nc1cc(C)c(OC)c(C)c1)CC(=O)N2", "note": "(configuration not stated)", "activity change, negative = growth inhibition": -5.19},
      {"compound": "CC1=NN(C(=O)Cc2ccc(C)cc2)C(O)(c2cccnc2)C1", "note": "(configuration not stated)", "activity change, negative = growth inhibition": -20.6},
      {"compound": "COc1ccccc1C(=O)NNC(=O)CCN1C(=O)/C(=C\\c2ccccc2)SC1=S", "activity change, negative = growth inhibition": 1.22},
      {"compound": "CSc1ccc(/C=N/NC(=O)c2cccc(Cl)c2)cc1", "activity change, negative = growth inhibition": 2.7},
      {"compound": "O=[N+]([O-])c1cc2ccccc2nc1-c1ccccc1", "activity change, negative = growth inhibition": -16},
      {"compound": "CCOC(=O)C1CCCN(C(=O)c2cccc(S(=O)(=O)N3CCOCC3)c2)C1", "note": "(configuration not stated)", "activity change, negative = growth inhibition": -26.6},
      {"compound": "O=C(O)Cc1sc(-c2ccccc2)nc1-c1cccs1", "activity change, negative = growth inhibition": -3.68},
      {"compound": "COc1ccccc1NC(=O)C1CCCN(c2cc(C)nc3ncnn23)C1", "note": "(configuration not stated)", "activity change, negative = growth inhibition": -28.8},
      {"compound": "C=CCN1C=C(C(=O)c2ccccc2)C(=O)CC1", "activity change, negative = growth inhibition": 11.1},
      {"compound": "Cn1c(=O)c2ccccc2n(CC(=O)Nc2ccc3c(c2)OCCO3)c1=O", "activity change, negative = growth inhibition": -23.7},
      {"compound": "O=C(/C=C/c1ccccc1)N/C(=C/c1ccccc1)C(=O)Nc1ccccc1O", "activity change, negative = growth inhibition": -12.3},
      {"compound": "CC(C)Sc1ncnc2c1cnn2-c1ccccc1", "activity change, negative = growth inhibition": -7.47},
      {"compound": "N#Cc1c(-c2ccccc2)c(-c2ccccc2)n[nH]c1=O", "activity change, negative = growth inhibition": -27.2},
      {"compound": "Cc1c(Cl)c([N+](=O)[O-])nn1Cc1ccc(C(=O)N/N=C\\c2cc(Cl)ccc2O)o1", "Potency": "3.66 µM (active)"},
      {"compound": "O=[N+]([O-])c1ccccc1/C=C/CN1CCCC(CO)C1", "note": "(configuration not stated)", "activity change, negative = growth inhibition": -0.367},
      {"compound": "NCCCNC(=S)NCCCN(Cc1ccc(Cl)cc1)c1ccc(Br)cn1", "Potency": "15.8 µM (active)"},
      {"compound": "CCCc1cc(=O)oc2c(C)c(OCC(=O)NCc3ccccn3)ccc12", "activity change, negative = growth inhibition": -14.6},
      {"compound": "OC(COc1ccc(Br)cc1)CN1CCCC1", "note": "(configuration not stated)", "activity change, negative = growth inhibition": -4.36},
      {"compound": "COCCNc1nnc(SCC(=O)NNC(=O)c2ccco2)s1", "activity change, negative = growth inhibition": -0.281},
      {"compound": "CCCOc1ccc(F)cc1-c1cc(C(=O)Nc2ccc(F)c(Cl)c2)[nH]n1", "Potency": "14.6 µM (active)"},
      {"compound": "O=C(COC(=O)c1ccc(F)cc1)NCC1COc2ccccc2O1", "note": "(configuration not stated)", "activity change, negative = growth inhibition": -12.5},
      {"compound": "Cc1cc(C)n(-c2ccc(NC(=O)C3CCCCN3C(=O)c3cccs3)cc2)n1", "note": "(configuration not stated)", "activity change, negative = growth inhibition": -10.8},
      {"compound": "O=S(=O)(Cc1cc(Sc2ccccc2)nc(-c2ccccc2)n1)c1ccccc1", "Potency": "23.1 µM (active)"},
      {"compound": "C=C(C)c1cccc(C(C)(C)NC(=O)NCCN(CC)CC)c1", "activity change, negative = growth inhibition": -18.1},
      {"compound": "O=C(Nc1ccccc1)c1ccc(NC(=O)c2cccs2)cc1", "activity change, negative = growth inhibition": -21.6},
      {"compound": "Cc1ccc(F)cc1NC(=O)N1CCCN(c2ccc(C(F)(F)F)cn2)CC1", "activity change, negative = growth inhibition": -23.3},
      {"compound": "Cc1cc(C)c(C#N)c(SCC(=O)N(CC(C)C)C2CCS(=O)(=O)C2)n1", "note": "(configuration not stated)", "activity change, negative = growth inhibition": 2.6},
      {"compound": "COc1ccc(-n2c(C)nc3c(cnn3-c3ccccc3)c2=O)cc1", "Potency": "29.1 µM (active)"},
      {"compound": "COCCNc1nc(N)c([N+](=O)[O-])c(N2CCCCCC2)n1", "activity change, negative = growth inhibition": 11.3},
      {"compound": "CO/N=C(\\C(=O)N[C@@H]1C(=O)N2C(C(=O)O)=C(C[N+]3(C)CCCC3)CS[C@H]12)c1csc(N)n1", "activity change, negative = growth inhibition": -6.89},
      {"compound": "O=C(O)CC1(CC(=O)Nc2cccc(C(F)(F)F)c2)CCCC1", "activity change, negative = growth inhibition": -2.74},
      {"compound": "C=CCC[C@H](Cc1ccc(F)cc1)C(=O)OC[C@@H](Cc1c[nH]c2ccccc12)NC(=O)[C@H](CC=C)CC(=O)N[C@H](CO)Cc1ccccc1", "Potency": "5.8 µM (active)"},
      {"compound": "CCSC1=NCCN1C(=O)c1ccc(S(=O)(=O)N(CC)CC)cc1", "activity change, negative = growth inhibition": 9.95},
      {"compound": "Cc1cccc(-n2ncc(C(=O)N3CCC(C)CC3)c2C2CCN(C(=O)OC(C)(C)C)CC2)c1", "activity change, negative = growth inhibition": -7.73},
      {"compound": "COc1ccc(C(=O)NCC(c2ccc(N(C)C)cc2)N2CCc3ccccc32)c(OC)c1", "note": "(configuration not stated)", "Potency": "18.4 µM (active)"}
    ]}
  ]
}
